PubChem BioAssay AID651640 (Broad Institute, 2012)
The whole screen tested about 350,000 compounds, of which about 6,000 (1.7%) were called active. Another 5% or so got no clear call; they are omitted. Cut-off read from the data, not from the text of the source: active = CPE inhibition above about 20% (passing the limit was not always enough); inconclusive = no clear call, values can overlap the other calls; tested in BHK-21 cells. The full list was thinned out, with actives kept by preference.

Test: protection of cells from dengue 2 killing – plate reader, single concentration, primary screen (AID 651640);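 note: 0% = median of neutral control wells and 100% = median of positive control wells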
Conditions: DENV2-infected cells, cytopathic effect rescue, at 9.99 µM, active compounds read high

| Compound | CPE inhibition |
| --- | --- |
| c1ccc(-c2ccc(C3[C@@H]4CN(Cc5cccnc5)C[C@H]3N4)cc2)cc1 (some centres undefined) | -24.3% (inactive) |
| C[C@@H]1CN([C@H](C)CO)C(=O)c2cc(N(C)C)ccc2O[C@@H]1CN(C)S(=O)(=O)c1cn(C)cn1 | 70.9% (active) |
| O=C(N[C@H]1CC[C@H](CCn2cc(-c3ccccc3F)nn2)O[C@@H]1CO)c1ccc2c(c1)OCO2 | 6.43% (inactive) |
| Cc1ccc2nc(-c3ccc(CN4CCC(n5cc(-c6ccccc6)[nH]c5=O)CC4)cc3)c(-c3ccccc3)nc2c1 | -12.7% (inactive) |
| COc1ccc(-c2cc(NC=O)c3ncc(-c4cc(OC)c(OC)c(OC)c4)n3c2)c(OC)c1 | 42.3% (active) |
| COc1ccc(S(=O)(=O)N(C)C[C@@H]2Oc3ccc(NC(=O)Cc4ccccc4)cc3CC(=O)N([C@@H](C)CO)C[C@H]2C)cc1 | -3.88% (inactive) |
| COc1ccc(-c2ccccc2[C@H]2[C@@H](C#N)N(C(=O)C3CCC3)[C@@H]2CO)cc1 | 3.73% (inactive) |
| COCC#Cc1cnc2c(c1)C(=O)N([C@@H](C)CO)C[C@@H](C)[C@@H](CN(C)C(=O)Nc1ccccc1OC)O2 | 8.53% (inactive) |
| COc1ccc(C2CC(c3cccs3)=NN2C(=O)CSc2nncs2)cc1OC (centres undefined) | 6.81% (inactive) |
| Clc1ccc(-c2csc(-c3ccncc3)n2)cc1 | 2.38% (inactive) |
| Cc1cc(C(=O)OCC(=O)N2c3ccccc3NC(=O)C2(C)C)c(C)n1-c1ccccc1 | -1.8% (inactive) |
| COCC(=O)N1CCCCN2[C@H](CO)[C@H](c3ccc(-c4ccc(OC)cc4)cc3)[C@H]2C1 | -1.33% (inactive) |
| CN(C)CC(=O)N1CC2(C1)[C@H](c1ccccc1)[C@H](CO)N2C(=O)C1CC1 | 24.3% (active) |
| COc1ccc(NC(=O)Nc2ccc3c(c2)C(=O)N([C@@H](C)CO)C[C@H](C)[C@@H](CN(C)C(=O)Nc2cccc4ccccc24)OCCCC[C@@H](C)O3)cc1 | -3.89% (inactive) |
| O=C(CCNC(=O)c1ccc(Br)cc1)NCC(c1ccco1)N1CCCCC1 (centres undefined) | 81.5% (active) |
| O=C(C[C@H]1CC[C@@H]2[C@H](COC[C@H](O)CN2C(=O)c2ccc3c(c2)OCO3)O1)NC1CCC1 | 2.16% (inactive) |
| C[C@@H]1CN([C@@H](C)CO)C(=O)c2cc(NC(=O)Nc3ccc(C(F)(F)F)cc3)ccc2O[C@@H](C)CCCCO[C@@H]1CN(C)C(=O)Nc1cccc2ccccc12 | -5.51% (inactive) |
| COc1cccc(-c2ccc3c(c2)O[C@H](CN(C)C(=O)c2ccccc2F)[C@@H](C)CN([C@@H](C)CO)S3(=O)=O)c1 | -3.52% (inactive) |
| C[C@@H]1CN([C@@H](C)CO)C(=O)c2cccc(NC(=O)NC3CCCCC3)c2O[C@@H]1CN(C)CC1CCCCC1 | 12.9% (inactive) |
| CO[C@@H]1CN(C)C(=O)c2cc(NC(=O)C3CCOCC3)ccc2OC[C@H](C)N(Cc2cccnc2)C[C@@H]1C | -1.61% (inactive) |
| CC(C)NC(=O)N(C)C[C@@H]1Oc2ncc(C3=CCCCC3)cc2C(=O)N([C@H](C)CO)C[C@@H]1C | 4.71% (inactive) |
| C[C@H]1CCCCO[C@H](CN(C)S(=O)(=O)c2ccc(F)cc2)[C@@H](C)CN([C@@H](C)CO)C(=O)c2cc(NS(=O)(=O)c3cn(C)cn3)ccc2O1 | 12.6% (inactive) |

| Compound | CPE inhibition |
| --- | --- |
| CO[C@H]1CN(C)C(=O)c2ccc(NC(=O)C3CC3)cc2OC[C@H](C)N(CCc2ccccc2)C[C@@H]1C | 4.92% (inactive) |
| COc1ccc2c3c([nH]c2c1)[C@H](CO)N(Cc1nccs1)CC31CCN(C(=O)C2CCC2)CC1 | -3.4% (inactive) |
| C=CCn1cc(-c2cccc(C(F)(F)F)c2)cc(C#N)c1=O | -0.13% (inactive) |
| O=C(N[C@@H]1CC[C@@H](CCn2cc(-c3ccccn3)nn2)O[C@@H]1CO)c1ccccc1 | -2.85% (inactive) |
| CCC(=O)Nc1ccc2c(c1)OC[C@H](C)N(C(=O)c1ccccc1F)C[C@@H](C)[C@H](OC)CN(C)C2=O | -6.62% (inactive) |
| C[C@@H]1CN([C@H](C)CO)C(=O)c2cccc(NS(=O)(=O)c3ccccc3)c2O[C@@H]1CN(C)Cc1ccc(C(=O)O)cc1 | -6.23% (inactive) |
| CCCCNc1c(-c2cccc(Sc3ccc(OC)cc3)c2)nc2ccccn12 | -17.2% (inactive) |
| CCC(=O)Nc1ccc2c(c1)OC[C@H](C)N(C(=O)c1ccncc1)C[C@H](C)[C@H](OC)CN(C)C2=O | -6.05% (inactive) |
| Cc1ccc(-c2ccc(CN3C(C(C)C)C(=O)N(Cc4cn(CCC5OCCCO5)nn4)CCS3(=O)=O)cc2)cc1 (centres undefined) | 102% (active) |
| COc1ccccc1CN1CC[C@@H]2[C@@H](CO)Nc3ccc(C#Cc4ccccc4)cc3[C@@H]21 | -32.6% (inactive) |
| C[C@H](CO)N1C[C@H](C)[C@H](CN(C)Cc2ccc(-c3ccccc3)cc2)Oc2ccc(NC(=O)Nc3ccc(F)cc3)cc2CC1=O | 33.6% (active) |
| COc1ccc(S(=O)(=O)N(C)C[C@@H]2OCCCC[C@@H](C)Oc3ccc(NC(=O)c4ccccc4)cc3C(=O)N([C@@H](C)CO)C[C@H]2C)cc1 | 53.6% (active) |
| COc1ccc(NC(=O)N2C[C@H](O)COC[C@H]3O[C@@H](CC(=O)NC4Cc5ccccc5C4)CC[C@@H]32)cc1 | -9.25% (inactive) |
| COc1cc2c(cc1OC)C(c1cccc([N+](=O)[O-])c1)=NCC2 | 3% (inactive) |
| COCC(=O)Nc1ccc2c(c1)C(=O)N(C)C[C@@H](OC)[C@H](C)CN(C(=O)c1cccnc1)[C@H](C)CO2 | 7.26% (inactive) |
| CCN(CC)S(=O)(=O)c1ccc(Cl)c(NC(=O)c2ccncc2)c1 | 2.11% (inactive) |
| C[C@@H]1CN([C@@H](C)CO)S(=O)(=O)c2ccc(Br)cc2O[C@@H]1CN(C)C(=O)CN(C)C | 2.66% (inactive) |
| O=C([C@H]1[C@H](CO)[C@H]2Cn3c(ccc(C4=CCCC4)c3=O)[C@@H]1N2C(=O)c1ccncc1)N1CCCCC1 | -10.6% (inactive) |
| CC(C)(C)NC(=O)C(CCc1ccccc1)n1c(=O)c(-c2ccccc2)nc2ccccc21 (centres undefined) | 8.63% (inactive) |
| C[C@@H]1CCCCO[C@H](CN(C)C(=O)Nc2ccc3c(c2)OCO3)[C@H](C)CN([C@H](C)CO)C(=O)c2cc(NS(C)(=O)=O)ccc2O1 | 11.9% (inactive) |
| Cc1ccc(S(=O)(=O)N2C[C@@H](O)COC[C@@H]3O[C@@H](CC(=O)N[C@H]4CCN(Cc5ccccc5)C4)CC[C@H]32)cc1 | -6.36% (inactive) |
| O=C(CSc1nc2ccccc2c(=O)n1-c1ccc(F)cc1)NC1CC1 | -10.2% (inactive) |
